Experiments:
[1] = target: T1, Aspartate--tRNA(Asp/Asn) ligase (Mycobacterium tuberculosis (strain ATCC 25618 / H37Rv)) (UniProt P9WFW3); assay: Assay for Asp RNA synthetase-1 from Mycobacterium tuberculosis; format: functional; parameters: scale not given: direction of the effect not stated beside the values; conditions: 30 µM; also: in the data most compounds retested in dose-response had high values
T1 sequence (whole entry): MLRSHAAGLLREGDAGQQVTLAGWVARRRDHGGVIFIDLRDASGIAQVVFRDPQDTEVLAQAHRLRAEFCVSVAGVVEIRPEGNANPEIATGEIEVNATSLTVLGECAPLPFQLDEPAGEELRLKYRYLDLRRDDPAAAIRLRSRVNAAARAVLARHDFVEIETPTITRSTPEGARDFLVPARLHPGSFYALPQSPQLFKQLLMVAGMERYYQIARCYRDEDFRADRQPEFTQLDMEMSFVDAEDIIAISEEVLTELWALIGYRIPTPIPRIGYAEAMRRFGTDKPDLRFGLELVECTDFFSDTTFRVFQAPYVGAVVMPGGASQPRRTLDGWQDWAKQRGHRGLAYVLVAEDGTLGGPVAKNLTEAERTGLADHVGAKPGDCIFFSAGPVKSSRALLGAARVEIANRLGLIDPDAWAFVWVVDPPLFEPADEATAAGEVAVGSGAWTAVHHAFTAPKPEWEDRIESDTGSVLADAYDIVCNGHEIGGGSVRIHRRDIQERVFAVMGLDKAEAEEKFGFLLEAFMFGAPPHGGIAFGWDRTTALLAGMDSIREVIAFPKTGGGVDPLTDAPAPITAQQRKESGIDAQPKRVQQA

[2] = target: Shiga toxin 2 (Escherichia coli O157:H7) (UniProt P09385+P09386); assay: E. coli 0.157:H7 Shiga Toxin SOP - stx2 screening assay; format: functional; parameters: scale not given: direction of the effect not stated beside the values; conditions: 30 µM

| Structure (SMILES) | Percent Effect [1] [%] | Percent Effect [2] [%] |
| --- | --- | --- |
| Cc1cc(C2CCCN2C(=O)NCc2cccc(F)c2)on1 (stereo unspecified) | -1.23 |  |
| COc1ccc(F)c(CN2CCC3(CCC(=O)N(CC(N)=O)C3)CC2)c1 | -3.94 |  |
| CC(C)Oc1ccc(CSc2nnc(CN3CCCC3=O)o2)cc1 | -7.23 |  |
| Cc1c[nH]c(CN(C)C(=O)c2cccc(CCC(C)(C)O)c2)n1 | -1 |  |
| CCCS(=O)(=O)N1CCC(NC(=O)c2ccc(Cl)s2)CC1 | 0.379 |  |
| COc1ccccc1CN(C)c1nccc(-c2cn(C)nc2C)n1 | -1.34 |  |
| CCN(C)c1ccc(C(=O)N(CCOC)Cc2ccccn2)cc1 | 2.13 |  |
| CCCNC(=O)CCNC(=O)Cc1nc(-c2ccco2)oc1C | 2.08 |  |
| O=C(c1ccsc1)N1C[C@@H](CN2CCCC2)[C@@H](CO)C1 | -2.54 |  |
| CC(C)c1ncc(CN2C[C@@H](CN3CCC(CO)CC3)[C@@H](CO)C2)cn1 | -1.92 |  |
| CS(=O)(=O)NCC(=O)NC1CCc2nccn2C1 (stereo unspecified) | 2.91 |  |
| Cc1cccc(CN2C[C@H]3OC(=O)N(CCCN4CCOCC4)[C@H]3C2)n1 | -2.42 |  |
| CCc1nc(CCNC(=O)Nc2ccc(C(=O)NC)cc2C)cs1 | -2.88 |  |
| CCc1nc(NS(=O)(=O)c2cc(C)ccc2F)no1 | -2.52 |  |
| CCN(CC)c1ccc(-c2nc(-c3cccc(OC)c3OC)no2)cn1 | -4.22 |  |
| CCCn1cc(C(=O)N(C)Cc2nc(-c3ccccn3)no2)c(C)n1 | -0.218 |  |
| COCCc1noc(CN(C)C2CCCN(c3ccc(C)nn3)C2)n1 (stereo unspecified) | 0.172 |  |
| O=C(O)[C@]12CCCN(Cc3ccncc3)[C@@H]1CCN(c1cnccn1)C2 | 0.862 |  |
| CCn1nc(C)c(CCn2ccnc2-c2cc3n(n2)CCCNC3)c1C | -1.76 |  |
| CNC(=O)c1cccc(CNC(=O)C2CC(=O)N(CCN(C)C)C2)c1 (stereo unspecified) | -2.01 |  |
| CC(Sc1nnnn1C1CCOCC1)C(=O)NC1CCCCC1 (stereo unspecified) | 1.09 |  |
| Cc1ccc(CNC(=O)N(Cc2ccccc2F)C2CC2)cn1 | -0.931 |  |
| O=C(CN(C1=NCCCC1)c1ccccc1)c1ccccc1 | 2.67 | -26.2 |
| O=C(c1ccccn1)N1CCCC(c2nccn2CC2CCC2)C1 (stereo unspecified) | 4.83 | -29.9 |

— ChEMBL document CHEMBL3988442, “University of Dundee, Small-Polar-MMV Screening Library” (2021)
